Records with an inconclusive call do not appear. A call without a number means that no potency is given here. Activity calls are given as the source filed them. Unless noted, calls follow the shape of the full dose curve.
Assays:
[1] = Natriuretic polypeptide receptor (hNpr1) antagonism - Pilot counterscreen GloSensor control cell line (AID 1347045); also: potency is read from the fitted curve at half-maximal effect
Outline: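 The SNP-driven cGMP luminescence signal (50 uM, 20 min, room temperature) was measured in GloSensor HEK293 control cells. Compounds were tested as a LOPAC titration series and preincubated for 30-50 min.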

[2] = target: Atrial natriuretic peptide receptor 1 (Homo sapiens) (UniProt P16066); experiment: Natriuretic polypeptide receptor (hNpr1) antagonism - Pilot screen (AID 1347049);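 also: HEK293 cells with hNpr1 and GloSensor cGMP luciferase stimulated by 0.1 nM hNppA; agonist-evoked cGMP luminescence read 20 min after hNppA addition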; also: potency is read from the fitted curve at half-maximal effect
Atrial natriuretic peptide receptor 1 (Homo sapiens), sequence (P16066 whole entry, looked up): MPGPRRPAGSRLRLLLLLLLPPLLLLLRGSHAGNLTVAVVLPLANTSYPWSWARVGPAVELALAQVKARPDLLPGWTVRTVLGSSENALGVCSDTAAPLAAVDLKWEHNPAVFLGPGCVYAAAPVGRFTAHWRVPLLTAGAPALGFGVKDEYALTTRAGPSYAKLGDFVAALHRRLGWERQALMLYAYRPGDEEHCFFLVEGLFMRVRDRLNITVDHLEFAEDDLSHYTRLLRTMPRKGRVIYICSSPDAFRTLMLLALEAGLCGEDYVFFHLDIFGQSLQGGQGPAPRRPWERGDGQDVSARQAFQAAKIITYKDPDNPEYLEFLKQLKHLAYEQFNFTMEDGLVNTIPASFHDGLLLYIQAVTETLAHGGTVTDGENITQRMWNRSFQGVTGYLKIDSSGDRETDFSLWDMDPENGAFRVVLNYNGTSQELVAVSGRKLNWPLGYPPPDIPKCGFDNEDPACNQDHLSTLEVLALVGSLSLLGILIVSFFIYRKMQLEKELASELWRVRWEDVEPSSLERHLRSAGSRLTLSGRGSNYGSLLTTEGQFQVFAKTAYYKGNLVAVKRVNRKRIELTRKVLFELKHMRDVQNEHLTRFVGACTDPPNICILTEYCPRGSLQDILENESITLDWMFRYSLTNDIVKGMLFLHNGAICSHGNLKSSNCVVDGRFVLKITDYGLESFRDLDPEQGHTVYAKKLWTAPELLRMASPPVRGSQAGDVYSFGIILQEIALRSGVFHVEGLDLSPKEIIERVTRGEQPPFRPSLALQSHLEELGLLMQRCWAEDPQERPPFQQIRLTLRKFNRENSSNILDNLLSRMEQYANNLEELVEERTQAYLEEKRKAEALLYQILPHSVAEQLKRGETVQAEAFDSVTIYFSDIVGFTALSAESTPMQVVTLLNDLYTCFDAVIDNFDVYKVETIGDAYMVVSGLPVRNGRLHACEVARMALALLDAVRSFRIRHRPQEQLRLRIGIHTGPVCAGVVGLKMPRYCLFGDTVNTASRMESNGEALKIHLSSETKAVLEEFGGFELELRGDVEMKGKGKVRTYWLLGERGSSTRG
Outline: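 Receptor antagonism read as cGMP-dependent luminescence in hNpr1/pGS-40F HEK293 cells: pre-read after 30 min compound exposure, post-read 20 min after hNppA agonist at 0.1 nM final, all at room temperature, protected from light; A-71915 titration as control.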

[3] = target: Atrial natriuretic peptide receptor 2 (Homo sapiens) (UniProt P20594); experiment: Natriuretic polypeptide receptor (hNpr2) antagonism - Pilot subtype selectivity assay (AID 1347050); also: potency is read from the fitted curve at half-maximal effect
Atrial natriuretic peptide receptor 2 (Homo sapiens), sequence (P20594 whole entry, looked up): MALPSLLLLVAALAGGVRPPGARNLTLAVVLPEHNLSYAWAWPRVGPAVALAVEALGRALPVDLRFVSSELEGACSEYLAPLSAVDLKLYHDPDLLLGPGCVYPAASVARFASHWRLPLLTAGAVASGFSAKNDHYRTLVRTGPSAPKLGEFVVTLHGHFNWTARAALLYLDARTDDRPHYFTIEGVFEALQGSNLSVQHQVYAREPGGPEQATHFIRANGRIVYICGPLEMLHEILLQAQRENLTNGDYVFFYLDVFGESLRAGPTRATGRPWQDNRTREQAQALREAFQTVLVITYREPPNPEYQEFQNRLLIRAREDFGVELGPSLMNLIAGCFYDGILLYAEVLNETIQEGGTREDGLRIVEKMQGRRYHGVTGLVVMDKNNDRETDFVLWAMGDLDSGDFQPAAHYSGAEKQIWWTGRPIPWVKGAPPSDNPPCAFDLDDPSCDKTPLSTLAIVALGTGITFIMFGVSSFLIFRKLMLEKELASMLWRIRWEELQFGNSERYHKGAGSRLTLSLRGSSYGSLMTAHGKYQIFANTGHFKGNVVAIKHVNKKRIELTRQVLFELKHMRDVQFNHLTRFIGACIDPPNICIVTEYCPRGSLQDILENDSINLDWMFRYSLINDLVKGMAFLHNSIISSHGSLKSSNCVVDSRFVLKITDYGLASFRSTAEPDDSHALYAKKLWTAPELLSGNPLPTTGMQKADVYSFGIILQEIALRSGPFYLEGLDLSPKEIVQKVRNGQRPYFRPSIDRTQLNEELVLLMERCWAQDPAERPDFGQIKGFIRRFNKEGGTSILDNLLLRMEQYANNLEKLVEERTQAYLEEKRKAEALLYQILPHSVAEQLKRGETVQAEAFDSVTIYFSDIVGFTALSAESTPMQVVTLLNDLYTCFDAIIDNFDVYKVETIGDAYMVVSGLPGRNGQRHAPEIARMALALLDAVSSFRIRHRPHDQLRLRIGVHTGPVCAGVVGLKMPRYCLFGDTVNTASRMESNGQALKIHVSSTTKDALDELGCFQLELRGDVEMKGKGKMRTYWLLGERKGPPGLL
Outline: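 Antagonist mode: compounds (LOPAC1280, seven 1:5 dilutions) added 30 min before 1 nM hNppC stimulation of hNpr2-HEK293 cGMP-sensor cells; luminescence read before and 20 min after agonist at ambient temperature.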

[4] = NS1 protein of Zika virus - qHTS assay to identify small molecule inhibitors in human HEK 293 cells (AID 1347053; active = well fitted curve in the direction sought with a large enough effect; an effect the other way counts as inactive or inconclusive; also: series mostly up to about 46 µM; nearly all actives have a fitted effect of over 55% in size)
Outline: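 Read-out is a two-antibody TR-FRET for ZIKV NS1, normalized between uninfected cells and infected cells. Compound added 1 h before MR766 infection at MOI 0.5; human HEK 293 cells incubated 24 h, 37 C.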

[5] = target: Parathyroid hormone/parathyroid hormone-related peptide receptor (Homo sapiens) (UniProt Q03431); experiment: qHTS for PTHR1 Agonists: Optimization Screen against the NCGC LOPAC library (AID 1347079; active = well fitted curve in the direction sought with a large enough effect; an effect the other way counts as inactive or inconclusive;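 also: GloSensor cAMP luminescence in HEK-293 GP2 cells expressing human PTHR1 with IBMX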)
Parathyroid hormone/parathyroid hormone-related peptide receptor (Homo sapiens), sequence (Q03431 whole entry, looked up): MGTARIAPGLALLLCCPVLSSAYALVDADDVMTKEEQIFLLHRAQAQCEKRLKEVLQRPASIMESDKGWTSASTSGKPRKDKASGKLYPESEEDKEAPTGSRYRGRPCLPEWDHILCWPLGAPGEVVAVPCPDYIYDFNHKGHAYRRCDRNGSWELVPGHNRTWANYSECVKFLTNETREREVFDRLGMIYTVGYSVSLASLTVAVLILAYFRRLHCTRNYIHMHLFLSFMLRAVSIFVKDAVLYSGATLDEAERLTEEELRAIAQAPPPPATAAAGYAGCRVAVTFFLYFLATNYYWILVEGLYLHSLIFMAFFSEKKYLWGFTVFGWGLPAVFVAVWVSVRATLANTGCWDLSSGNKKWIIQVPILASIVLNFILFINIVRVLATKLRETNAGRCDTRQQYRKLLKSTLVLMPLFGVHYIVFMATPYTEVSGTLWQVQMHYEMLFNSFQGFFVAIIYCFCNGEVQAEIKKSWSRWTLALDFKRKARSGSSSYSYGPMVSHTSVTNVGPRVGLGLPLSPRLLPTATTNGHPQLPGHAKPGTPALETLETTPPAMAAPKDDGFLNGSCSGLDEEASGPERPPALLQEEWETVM
Outline: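 Signal increase flags agonism. GP2 cells, derived from HEK-293, express human PTHR1 and a GloSensor cAMP construct.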

[6] = target: T1, Tyrosine-protein phosphatase non-receptor type substrate 1 (Homo sapiens) + Leukocyte surface antigen CD47 (Homo sapiens) (UniProt P78324+Q08722); experiment: CD47-SIRPalpha protein protein interaction - LANCE assay qHTS validation (AID 1347057; active = well fitted curve in the direction sought with a large enough effect in the signal ratio, with a control signal flat, not every such curve was filed as active; the % refers to the signal ratio; also: series mostly up to about 38 µM)
T1 sequence (P78324 whole entry, looked up, the tested form may be a part): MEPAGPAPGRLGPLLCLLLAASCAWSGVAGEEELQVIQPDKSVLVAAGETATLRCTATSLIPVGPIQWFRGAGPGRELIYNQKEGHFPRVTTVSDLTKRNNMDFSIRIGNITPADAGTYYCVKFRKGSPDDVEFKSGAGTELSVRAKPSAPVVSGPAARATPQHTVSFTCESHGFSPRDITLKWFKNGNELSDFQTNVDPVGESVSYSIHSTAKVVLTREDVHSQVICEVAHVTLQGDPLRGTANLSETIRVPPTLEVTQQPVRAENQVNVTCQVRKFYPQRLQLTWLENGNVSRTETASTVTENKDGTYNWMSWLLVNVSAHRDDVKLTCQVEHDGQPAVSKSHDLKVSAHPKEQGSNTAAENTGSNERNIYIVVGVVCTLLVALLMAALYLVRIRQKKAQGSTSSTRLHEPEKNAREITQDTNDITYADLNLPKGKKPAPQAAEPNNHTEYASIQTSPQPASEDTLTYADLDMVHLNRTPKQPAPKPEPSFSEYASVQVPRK
T1 sequence (Q08722 whole entry, looked up, the tested form may be a part): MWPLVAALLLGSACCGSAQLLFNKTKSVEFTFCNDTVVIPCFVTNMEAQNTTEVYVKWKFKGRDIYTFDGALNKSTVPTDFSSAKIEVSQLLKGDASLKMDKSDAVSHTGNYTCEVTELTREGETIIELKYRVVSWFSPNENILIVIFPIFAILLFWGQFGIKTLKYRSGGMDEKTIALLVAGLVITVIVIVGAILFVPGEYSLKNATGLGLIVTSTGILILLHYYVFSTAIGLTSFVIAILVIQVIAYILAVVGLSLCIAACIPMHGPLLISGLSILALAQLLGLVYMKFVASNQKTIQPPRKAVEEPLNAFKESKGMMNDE
Outline: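 Inhibition of soluble CD47/SIRPalpha ectodomain association by titrated compounds, measured as 665/615 nm time-resolved FRET ratio after sequential 30 min room-temperature incubations.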

[7] = target: T1, Tyrosine-protein phosphatase non-receptor type substrate 1 (Homo sapiens) + Leukocyte surface antigen CD47 (Homo sapiens); experiment: CD47-SIRPalpha protein protein interaction - HTRF assay qHTS validation (AID 1347058; active = well fitted curve in the direction sought with a large enough effect in the signal ratio, not every such curve was filed as active; the % refers to the signal ratio; also: series mostly up to about 38 µM)
Outline: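 Soluble extracellular domains (6His-CD47, Avi-tag-biotinylated SIRPalpha) in PBS pH 7.4 with 0.05% IGEPAL CA-630. Compounds were preincubated 30 min at RT with CD47 and anti-His-Eu, then SIRPalpha and SAV-XL665 were added. TR-FRET 665/615 ratio.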

[8] = target: T1, Tyrosine-protein phosphatase non-receptor type substrate 1 (Homo sapiens) + Leukocyte surface antigen CD47 (Homo sapiens); experiment: CD47-SIRPalpha protein protein interaction - Alpha assay qHTS validation (AID 1347059; active = well fitted curve in the direction sought with a large enough effect; an effect the other way counts as inactive or inconclusive;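 also: bead proximity luminescence from CD47 binding SIRPalpha after compound preincubation with SIRPalpha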)
Outline: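 AlphaScreen signal between CD47-His (12.5 nM) and biotin-SIRPalpha (25 nM) soluble extracellular domains, bead-captured via Ni-NTA and streptavidin. Compounds, in 7-point titrations, met SIRPalpha 30 min before CD47; PBS pH 7.4 with 0.05% IGEPAL.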

SMILES	Potency [1]	Potency [2]	Potency [3]	Potency [4]	Potency [5]	Potency [6]	outcome [7]	Potency [8]
CN1CCc2cccc3c2C1Cc1ccc(O)c(O)c1-3 (stereo not given)	inactive	inactive	inactive	inactive	inactive			
Nc1ncnc2c1ncn2[C@@H]1O[C@H](COP(=O)(O)CP(=O)(O)OP(=O)(O)O)[C@@H](O)[C@H]1O	inactive	inactive	inactive	inactive	inactive	inactive	inactive	inactive
NCCSSCCN	inactive	inactive	inactive	inactive	inactive	inactive	inactive	inactive
CC(C)(C)c1ccc(S(=O)(=O)/C=C/C#N)cc1	6.56 µM (active)	12 µM (active)	7.36 µM (active)		inactive	inactive	inactive	
CNC(=O)[C@H]1O[C@@H](n2cnc3c(NCc4cccc(I)c4)ncnc32)[C@H](O)[C@@H]1O	inactive	inactive	inactive	inactive	inactive	inactive	inactive	inactive
NC(=S)NCCC[C@H](N)C(=O)O	inactive	inactive	inactive		inactive			
Oc1ccc(C2CNCc3sccc32)cc1O (stereo not given)	inactive	inactive	inactive	inactive	inactive	inactive	inactive	inactive
CCCCN1CCC(n2c(=O)[nH]c3ccccc32)CC1	inactive	inactive	inactive		inactive			
CC(=O)SCC[N+](C)(C)C	inactive	inactive	inactive	inactive	inactive	inactive	inactive	inactive
CCCn1c(=O)c2[nH]c(-c3ccc(OCC(=O)NCCN)cc3)nc2n(CCC)c1=O	inactive	inactive	inactive		inactive			
CN1C2CCC1CC(OC(=O)C(O)c1ccccc1)C2 (stereo not given)	inactive	inactive	inactive	inactive	inactive	inactive	inactive	inactive
CC(COc1ccc(/C=C/c2ccccc2)cc1)[N+](C)(C)C (stereo not given)	inactive	inactive	inactive		inactive			
O=C(O)c1cc([N+](=O)[O-])ccc1NCCCc1ccccc1	inactive	inactive	inactive	inactive	inactive	inactive		
CN1[C@@H](CC(=O)c2ccccc2)CCC[C@H]1C[C@H](O)c1ccccc1	inactive	inactive	inactive	inactive	inactive	inactive	inactive	inactive
CC(C)CC(NP(=O)(O)O[C@@H]1O[C@@H](C)[C@H](O)[C@@H](O)[C@H]1O)C(=O)NC(Cc1c[nH]c2ccccc12)C(=O)O (stereo not given in full)	inactive	inactive	inactive	inactive	inactive	inactive	inactive	inactive
NC(=S)c1ccc[n+]([C@@H]2O[C@@H](COP(=O)([O-])OP(=O)(O)OC[C@H]3O[C@@H](n4cnc5c(N)ncnc54)[C@H](OP(=O)(O)O)[C@@H]3O)C(O)C2O)c1 (stereo not given in full)	inactive	inactive	inactive	inactive	inactive	inactive	inactive	inactive
CN(C)c1ccc(/C=C2\C(=O)Nc3ccccc32)cc1	4.14 µM (active)	1.2 µM (active)	10.4 µM (active)	inactive	inactive			
C[N+]1(C)CCC(OC(=O)C(c2ccccc2)c2ccccc2)CC1	inactive	inactive	inactive	inactive	inactive	inactive	inactive	inactive
Nc1nc(Cl)nc2c1ncn2[C@@H]1O[C@H](CO)[C@@H](O)[C@H]1O	inactive	inactive	inactive	inactive	inactive	inactive	inactive	inactive
CNC(=O)[C@H]1O[C@@H](n2cnc3c(NCc4ccc(N)cc4)ncnc32)[C@H](O)[C@@H]1O	inactive	inactive	inactive	inactive	inactive	inactive	inactive	inactive
O=C(Nc1cccc(C(=O)Nc2ccc(S(=O)(=O)O)c3cc(S(=O)(=O)O)cc(S(=O)(=O)O)c23)c1)Nc1cccc(C(=O)Nc2ccc(S(=O)(=O)O)c3cc(S(=O)(=O)O)cc(S(=O)(=O)O)c23)c1	inactive	inactive	inactive	inactive	inactive	inactive		
O=[N+]([O-])c1ccc2c(c1)S(=O)(=O)C=C2	9.27 µM (active)	10.7 µM (active)	5.85 µM (active)		inactive	inactive		inactive
O=C1NC(=O)/C(=C/c2ccc3nccnc3c2)S1	inactive	inactive	inactive	inactive	inactive	inactive		
Nc1ncnc2c1ncn2[C@@H]1O[C@H](COP(=O)(O)OP(=O)(O)OP(=O)(O)OP(=O)(O)OC[C@@H]2O[C@H](n3cnc4c(N)ncnc43)[C@@H](O)[C@H]2O)[C@@H](O)[C@H]1O	inactive	inactive	inactive	inactive	inactive	inactive	inactive	
CN(C)CCCO[C@@H]1[C@H]2OC(C)(C)O[C@H]2O[C@@H]1[C@H](O)CO	inactive	inactive	inactive		inactive			
Cc1ccc(O)c(N=Nc2ccccc2)n1	7.36 µM (active)	16.9 µM (active)	10.4 µM (active)		inactive	inactive		

SMILES	Potency [1]	Potency [2]	Potency [3]	Potency [4]	Potency [5]	Potency [6]	outcome [7]	Potency [8]
O=C(O)CC[C@@H](C(=O)O)N1C(=O)c2ccccc2C1=O	inactive	inactive	inactive	inactive	inactive	inactive	inactive	
CCc1c(C(=O)NCCc2ccc(N3CCCCC3)cc2)[nH]c2ccc(Cl)cc12	inactive	inactive	inactive		inactive			
O=[N+]([O-])c1ccc(CSc2ncnc3c2ncn3[C@@H]2O[C@H](CO)[C@@H](O)[C@H]2O)cc1	inactive	inactive	inactive	inactive	inactive	inactive		inactive
OC[C@H]1O[C@@H](n2cnc3c(NC4CCCC4)ncnc32)[C@H](O)[C@@H]1O	inactive	inactive	inactive	inactive	inactive	inactive	inactive	
CN(C)C(N)=NCCC[C@H](N)C(=O)O	inactive	inactive	inactive	inactive	inactive	inactive	inactive	
CN1CCc2cc(O)c(O)cc2C(c2ccccc2)C1 (stereo not given)	inactive	inactive	inactive		inactive			
CN(C)c1nc2c(Br)c(Br)c(Br)c(Br)c2[nH]1	inactive	inactive	inactive		inactive			
CCCCC#Cc1nc(NC)c2ncn([C@@H]3O[C@H](CO)[C@@H](O)[C@H]3O)c2n1	inactive		inactive	inactive	inactive		inactive	inactive
Cc1ccc(C(=O)O[C@H](C(=O)O)[C@@H](OC(=O)c2ccc(C)cc2)C(=O)O)cc1 (tested in a mixture with another compound)	inactive		inactive		inactive			
O=C(O)[C@@H]1C[C@H](C(=O)O)N1	inactive	inactive	inactive		inactive			
Nc1nc(Nc2ccccc2)nc2c1ncn2[C@@H]1O[C@H](CO)[C@@H](O)[C@H]1O		inactive	inactive	inactive	inactive	inactive	inactive	inactive
O=C(O)c1cc(=O)c2ccccc2[nH]1		inactive	inactive	inactive	inactive	inactive	inactive	inactive
CN1CCC[C@H]1c1cccnc1	inactive	inactive	inactive		inactive			
CCCCCCCC/C=C\CCCCCCCC(=O)NCCO		inactive	inactive	inactive	inactive	inactive	inactive	inactive
O=C1O/C(=C/Br)CCC1c1cccc2ccccc12 (stereo not given)	16.5 µM (active)	19 µM (active)	11.7 µM (active)		inactive			
CCOC(=O)N1CCN(/[N+]([O-])=N/Oc2ccc([N+](=O)[O-])cc2[N+](=O)[O-])CC1	5.21 µM (active)		10.4 µM (active)	inactive	inactive	inactive		inactive
COc1cc2c(CCNC(C)=O)c[nH]c2cc1Cl		inactive	inactive	inactive	inactive	inactive	inactive	inactive
Oc1cc2c(cc1O)CN(C(=S)NCCc1ccc(Cl)cc1)CCC2		inactive	inactive	inactive	inactive	inactive	inactive	inactive
O=C(O)[C@@H]1C[C@@H](C(=O)O)N1	inactive	inactive	inactive		inactive			
O=c1[nH]c2cc(Cl)c(Cl)cc2[nH]c1=O	inactive	inactive	inactive		inactive			
CCCC1(C)C(C#N)(C#N)C1(C#N)C#N	5.85 µM (active)	8.49 µM (active)	4.65 µM (active)		inactive			
C[N+](C)(C)CC(=O)[O-]	inactive	inactive	inactive		inactive			
CCCCCCCCCCCCCCCC(=O)NCC(COP(=O)([O-])OCC[N+](C)(C)C)OCC (stereo not given)	inactive		inactive		inactive			
Cc1nc2sccn2c(=O)c1CCN1CCC(=C(c2ccccc2)c2ccc(F)cc2)CC1	inactive	inactive	inactive		inactive			
COc1cc2nc(N3CCN(C(=O)OCc4ccccc4)C(C(=O)NC(C)(C)C)C3)nc(N)c2cc1OC (stereo not given)	inactive		inactive		inactive			
CC(C)ON([C@@H](C(=O)NO)C(C)C)S(=O)(=O)c1ccc(-c2ccccc2)cc1	inactive	inactive	inactive		inactive			

Source: PubChem BioAssay (NCATS)
